FBW7 act – FBW7 E3 ligase activators, primary screen, biochemical, AlphaScreen, human | F-box/WD repeat-containing protein 7 (Homo sapiens), Q969H0 | AlphaScreen FBW7–phospho-cyclin E peptide binding, activator screen | normalized activity (activation), % at 26.1 µM | hit rate 0.13% among 650,000 | AID 1259310, 2017; in the data active = normalized activity above about 1.9%;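 also: purified mutant Fbw7 with reduced substrate affinity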
Target sequence (Q969H0 whole entry, looked up): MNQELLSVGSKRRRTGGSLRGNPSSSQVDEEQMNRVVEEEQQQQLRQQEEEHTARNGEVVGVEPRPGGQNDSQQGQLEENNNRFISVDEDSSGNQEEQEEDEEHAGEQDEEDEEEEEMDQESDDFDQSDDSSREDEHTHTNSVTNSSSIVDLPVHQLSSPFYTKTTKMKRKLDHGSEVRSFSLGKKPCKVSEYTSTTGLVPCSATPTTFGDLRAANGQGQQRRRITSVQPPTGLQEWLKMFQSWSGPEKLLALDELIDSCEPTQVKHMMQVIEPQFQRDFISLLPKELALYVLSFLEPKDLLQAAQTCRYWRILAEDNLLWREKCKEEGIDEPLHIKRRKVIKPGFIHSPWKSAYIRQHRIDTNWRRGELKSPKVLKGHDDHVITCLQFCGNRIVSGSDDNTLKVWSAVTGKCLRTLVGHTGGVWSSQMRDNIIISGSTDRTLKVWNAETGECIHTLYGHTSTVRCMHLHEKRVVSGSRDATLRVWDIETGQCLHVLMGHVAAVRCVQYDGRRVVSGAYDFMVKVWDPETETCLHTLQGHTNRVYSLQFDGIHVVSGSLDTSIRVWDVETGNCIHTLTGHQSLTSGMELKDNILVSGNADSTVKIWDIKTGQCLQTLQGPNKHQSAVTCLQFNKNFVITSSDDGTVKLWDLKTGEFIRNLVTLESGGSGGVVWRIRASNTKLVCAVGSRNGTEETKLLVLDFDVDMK
TEAD-YAP block – TEAD-YAP interaction inhibition, primary screen, TEAD-YAP interaction inhibitor project, luminescence, HEK-TIYL cells; TEAD-Gal4/YAP UAS-luciferase luminescence; inhibition, % at 9.12 µM; hit rate 1.4% among 640,000; AID 1259422, 2018; in the data active = inhibition above about 32%
GPR151 ag – activators of human GPR151, primary screen, cell-based, PathHunter beta-arrestin, luminescence | PathHunter beta-arrestin GPR151 cells | activation, % at 11.2 µM | hit rate 1% among 650,000 | AID 1508602, 2020; in the data active = activation above about 4.9%
MITF primary – MITF inhibitors, primary screen, biochemical, AlphaScreen, human. Microphthalmia-associated transcription factor (Homo sapiens), O75030. AlphaScreen MITF homodimerization, bead proximity signal. inhibition, % at 2.6 µM. hit rate 0.91% among 650,000. AID 1259374, 2018; in the data active = inhibition above about 50%
Large screens that a line does not name were inactive. Most compounds without a hit are left out; they make up all but 3.5% or so of the library.

CCOC(=O)C1=C(C)NC2=C(C(=O)CC(c3ccco3)C2)C1c1cccs1 (centres undefined)	TEAD-YAP block 63
O=c1c(-c2ccc(Cl)cc2)c(N2CCN(c3ccccc3)CC2)c1=O	TEAD-YAP block 60.3
CC1CCCN(C/C=C/c2ccc(N(C)C)cc2)C1 (centres undefined)	none
CSc1sccc1/C=N/NC(=O)c1cccc([N+](=O)[O-])c1	none
S=C(Nc1ccccc1)NC1CCCCC1	none
COc1ccc(-c2nnc(SCC(N)=O)n2-c2cccc(C(F)(F)F)c2)cc1	none
c1nnc(-c2ccc(Oc3nc(CN4CCOCC4)nc4sc5c(c34)CCCC5)cc2)o1	none
COc1ccc(/C=C/C(=O)c2ccc(O)cc2)cc1	TEAD-YAP block 55.3
O=C1c2ccccc2C(=O)c2c(O)c(O)cc(O)c21	none
COc1ccc(C(Nc2cc(C)ccn2)c2ccc3cccnc3c2O)cc1OC (centres undefined)	TEAD-YAP block 61
O=C(Oc1cccc(NC(=O)c2ccco2)c1)c1ccc(F)c(S(=O)(=O)N2CCOCC2)c1	none
CC(C)C(=O)Nc1ccc2nn(-c3ccccc3)nc2c1	TEAD-YAP block 46.1
CC1(C)Cc2ccccc2/C(=C/C(=O)Nc2ccc(Cl)cc2)N1	none
N=C1CC(=O)N=C2SC(Cc3ccccc3)=NN12	none
CCN(CC)S(=O)(=O)c1ccc(Cl)c(C(=O)Nc2sc3c(c2C#N)CCC3)c1	TEAD-YAP block 34.4
O=C(NCc1ccccc1)c1cnc(Nc2ccc(N3CCOCC3)cc2)s1	none
Cc1ccc2nc(-c3ccc(NC(=O)c4ccccc4C(=O)O)cc3)sc2c1	TEAD-YAP block 83
CC(C)(C)CC(=O)N1CCC2(CC1)CC(=O)c1ccccc1O2	none
Fc1ccccc1-c1cn2c3c(nnc2n1)CCCC3	TEAD-YAP block 92
NC(=O)c1sc2nc3c(c(-c4ccco4)c2c1N)CCC3	TEAD-YAP block 44
Cc1cccc(-c2nnc(NC(=O)c3ccccc3F)s2)c1	FBW7 act 1.9
Cc1cc(C(=O)Nc2ccc(I)c(C)n2)ccc1[N+](=O)[O-]	none
Cc1nc2c(-c3ccc(Cl)cc3)c(C)nn2c(N)c1-c1ccccc1	TEAD-YAP block 34
Nc1cccc(-c2nc(Nc3ccc(N4CCOCC4)cc3)c3[nH]cnc3n2)c1	TEAD-YAP block 60
O=C(CCl)Nc1ncc(Cc2ccccc2)s1	none
C=CCOc1ccc(/C=N/NC(=O)Cc2ccccc2)cc1OCC	none
O=C(N/N=C/c1c(O)ccc2ccccc12)c1[nH]ncc1Br	TEAD-YAP block 42
CCC(C)NC(=O)CCN1C(=O)COc2ccc(C)cc21 (centres undefined)	none
COc1ccccc1N1CCN(C(=O)CN(c2ccc(C)cc2)S(=O)(=O)c2ccc(F)cc2)CC1	none
COc1cc(C(=O)Nc2cccc(C(=O)Nc3cccc4ccccc34)c2)cc(OC)c1OC	TEAD-YAP block 64.0
CCOc1ccccc1NC(=O)c1c(NC(=O)C(C)Oc2cccc(Cl)c2)sc2c1CCC(C)C2 (centres undefined)	none
c1cncc(CNc2nc(Nc3ccc(N4CCOCC4)cc3)c3ncn(-c4ccsc4)c3n2)c1	none
C=CCNC(=S)NNC(=O)c1ccccc1OCCC	none
CC1=C(C(=O)Nc2ccc(Br)cc2)C(c2ccc(O)cc2)NC(=O)N1 (centres undefined)	FBW7 act 2.8
CC1CN(CC(=O)NCc2nc(-c3ccccc3)n[nH]2)Cc2ccccc2O1 (centres undefined)	none
O=C1CSc2ccc(C(=O)N3CCN(c4cccc(Cl)c4)CC3)cc2N1	TEAD-YAP block 56.1
OCCC1CCCCN1c1ccnc2c(-c3ccccc3F)cnn12 (centres undefined)	TEAD-YAP block 62.6
Cc1ccc(-c2noc(CCCCCN)n2)cc1	TEAD-YAP block 72
CCN(CC)c1nc(Nc2ccc(N3CCOCC3)cc2)nc(Nc2ccc(-n3ccnc3)cc2)n1	TEAD-YAP block 65
CC1CCN(Cc2cc(Br)c3cccnc3c2O)CC1	TEAD-YAP block 47, MITF primary 69
CN(C)CCNc1ccnc2c(-c3cc4ccccc4o3)cnn12	TEAD-YAP block 67.6
CC(C)n1c(=S)[nH]c2c(sc3ccc([N+](=O)[O-])cc32)c1=O	none
OCCNc1nc(-c2ccc(N3CCOCC3)nc2)nc2c1ncn2-c1ccccc1	TEAD-YAP block 61
COc1cc(CNc2ccc3c(c2)ncn3C)cc(OC)c1OC	TEAD-YAP block 63.0
O=C(CC1S/C(=N/N=C2\CSC(=O)N2)NC1=O)Nc1ccc(Cl)cc1 (centres undefined)	none
O=[N+]([O-])c1cc(/C=N\Nc2nccs2)ccc1O	MITF primary 95.5
O=c1[nH]c(-c2cc(O)c(O)c(O)c2)nc2sc3c(c12)CCCC3	TEAD-YAP block 60
O=c1c(C=NCCc2ccccn2)c(CSc2ccc(Cl)cc2)[nH]n1-c1nc2ccccc2s1	MITF primary 65
COC(CN(C)C1=NC(=O)/C(=C\c2ccc(SC)cc2)S1)OC	TEAD-YAP block 42
O=C(Nc1cccc(O)c1)c1ccc(Br)cc1	TEAD-YAP block 36
CCOC(=O)c1sc2ncn(CC(=O)NCCC3=CCCCC3)c(=O)c2c1C	FBW7 act 2.2
O=C1CC(NCCCCO)C(=O)N1c1ccc(Br)cc1 (centres undefined)	none
CCOC(=O)c1[nH]c(C)c(C(=O)Nc2ccccc2SC)c1C	TEAD-YAP block 52
COc1cccc(OC)c1OCCN1CCN(C)CC1	none
CC(=O)c1cccc(NC(=O)c2oc3ccc4c(c3c2C)C(=O)CC(C)(C)O4)c1	TEAD-YAP block 52
CCOc1ccc(C(=O)NCC(=O)OCC(=O)c2c(C)[nH]c3ccccc23)cc1	FBW7 act 2.1
Oc1ccc(/C=N/Nc2nnc3c(n2)[nH]c2ccccc23)cc1	none
CC(=O)c1ccc(N2CCN(CC(=O)Nc3ncc(C)s3)CC2)cc1	none
O=C(O)c1cccc(COc2ccc(I)cc2)c1	TEAD-YAP block 65.4
COc1ccccc1NC(=O)c1ccccc1C(F)(F)F	none
C[C@@H](OCc1ccccc1)[C@@H]1NC(=O)[C@H]2CN(C(=O)c3cc(F)c(F)cc3F)CCN2C1=O	none
CCOCCCNC(=O)c1c(N)n(CCc2ccccc2)c2nc3ccccc3nc12	none
Cc1cc(/C=C2\SC(=O)N(C)C2=O)c(C)n1-c1ccc(O)cc1	TEAD-YAP block 79
O=C(N/N=C/c1ccc(O)cc1)C12CC3CC(CC(C3)C1)C2	none
Cc1cccc(NC(=O)C2CCN(S(C)(=O)=O)CC2)n1	none
Cc1ccc(NC(=O)CN(C)S(=O)(=O)c2ccc3c(c2)C(C)(C)C(=O)N3C)cc1Cl	none
Cc1ccc(CCC(=O)Nc2ncc(Cc3ccccc3)s2)o1	TEAD-YAP block 55.6
Cc1ccc2nc(-c3ccc(NC(=O)C4CCCN4S(C)(=O)=O)cc3)sc2c1 (centres undefined)	TEAD-YAP block 50
Fc1ccccc1Nc1nc(NCc2ccccc2)c2ccccc2n1	TEAD-YAP block 47
